Measurements reported in PubChem BioAssay.
Where “and” joins values, the source holds several entries; their conditions need not be identical. Identical values can stand only once. Some structures have more than one record in an assay (separate samples or runs), and their calls can disagree. Calls of active or inactive are those of the source.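 The calls were made as follows, unless noted: active = thallium flux through the channel raised or lowered by more than 3 SD from vehicle-only wells, actives on both sides; inactive = the rest.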

Experiments:
[1] = system: Hepatitis C virus NS3 helicase; assay: blockers of NS3h binding to DNA – biochemical, fluorescence polarization, NIH Clinical Collection, primary screen (AID 743270; call rule not given here); conditions: NS3 helicase binding to Cy5-dT15 DNA, stronger effect = higher value, concentration not given here
[2] = target: Single-stranded DNA-binding protein (Escherichia coli (strain K12)) (UniProt P0AGE0); assay: SSB-ssDNA binding inhibitors – biochemical, fluorescence polarization, NIH Clinical Collection, counter-screen for HCV NS3 helicase inhibitor project (AID 743271; in the data active = inhibition above about 28%); conditions: E. coli SSB-DNA binding, stronger effect = higher value, concentration not given here
[3] = compounds distorting NS3 helicase fluorescence signal – biochemical, NIH Clinical Collection, artefact control for HCV NS3 helicase inhibitor project (AID 743272; call rule not given here;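 also: HCV NS3 helicase with a Cy5 labelled single stranded DNA probe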); conditions: fluorescence interference counterscreen, HCV NS3 helicase assay; stronger effect = lower value
[4] = Wnt pathway potentiators raising nuclear beta-catenin – imaging, WNT3A-conditioned medium, mouse C2C12, NPC library, primary screen (AID 1117326; in the data active = nuclear beta-catenin stimulation mostly above about 4.2%, no sharp cut-off; inactive = mostly below about 10%); conditions: stronger effect = higher value
[5] = stimulators of insulin release from INS-1E, primary screen, cell-based, 5 mM glucose, NPC library (AID 1117329;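 active = compound raises insulin release from rat beta cells at 5 mM glucose, no numeric limit stated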); conditions: rat INS-1E insulin secretion, at 10 µM, stronger effect = higher value
[6] = growth inhibition of GSK3B-pretreated HCT116 cells – cell-based, CellTiter-Glo, 0.2 to 20 µM (AID 1117336;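 active = compounds lowering colon cancer cell viability after pretreatment blocking the GSK3B kinase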); conditions: HCT116 viability after GSK3B inhibitor, at 20 µM, stronger effect = higher value
[7] = inhibition of endothelial tube formation, primary screen, imaging, VEGF stimulated, CD31 staining, tube area, NPC library (AID 1117340;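 active = compound that reduces growth-factor-driven endothelial tube area in a mixed cell culture, no cutoff stated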); conditions: VEGF-stimulated ADSC/ECFC co-culture, at 10 µM, stronger effect = higher value
[8] = GLP1 release stimulators, primary, NCI-H716, NPC library (AID 1117341;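 active = compound raises GLP1 secretion from the human gut endocrine cells, with no numeric limit stated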); conditions: NCI-H716 cells, at 10 µM, stronger effect = higher value
[9] = HCT116 colon cancer cell growth inhibition, primary screen, CellTiter-Glo luminescence, NPC library (AID 1117342;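 active = compounds that lower survival of HCT116 colon cancer cells in the luminescence readout, no numeric limit stated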); conditions: at 20 µM (top of the series)
[10] = reduced SW480 viability measured with CellTiter-Glo, NPC library, primary (AID 1117343;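 active = compounds that lower viability of the colon cancer cells in the luminescence readout, with no numeric limit stated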); conditions: CellTiter-Glo luminescence; at 20 µM (top of the series)
[11] = NPC library primary testing for decreased DLD-1 cell viability via CellTiter-Glo (AID 1117346;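 active = compounds that lower survival of DLD-1 colon cancer cells in the luminescence readout, no cutoff given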); conditions: DLD-1 viability, CellTiter-Glo luminescence; at 20 µM (top of the series)
[12] = target: 6-phosphogluconate dehydrogenase, decarboxylating (Homo sapiens) (UniProt P52209); assay: inhibition of human phosphogluconate dehydrogenase – biochemical, recombinant enzyme, NADPH absorbance, primary screen (AID 1159550;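 active = at least 20% inhibition of 6-phosphogluconate dehydrogenase activity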); conditions: recombinant 6PGD, NADPH absorbance 341 nm; at 10 µM; stronger effect = higher value
Chain of 6-phosphogluconate dehydrogenase, decarboxylating (Homo sapiens) (P52209 whole entry, looked up): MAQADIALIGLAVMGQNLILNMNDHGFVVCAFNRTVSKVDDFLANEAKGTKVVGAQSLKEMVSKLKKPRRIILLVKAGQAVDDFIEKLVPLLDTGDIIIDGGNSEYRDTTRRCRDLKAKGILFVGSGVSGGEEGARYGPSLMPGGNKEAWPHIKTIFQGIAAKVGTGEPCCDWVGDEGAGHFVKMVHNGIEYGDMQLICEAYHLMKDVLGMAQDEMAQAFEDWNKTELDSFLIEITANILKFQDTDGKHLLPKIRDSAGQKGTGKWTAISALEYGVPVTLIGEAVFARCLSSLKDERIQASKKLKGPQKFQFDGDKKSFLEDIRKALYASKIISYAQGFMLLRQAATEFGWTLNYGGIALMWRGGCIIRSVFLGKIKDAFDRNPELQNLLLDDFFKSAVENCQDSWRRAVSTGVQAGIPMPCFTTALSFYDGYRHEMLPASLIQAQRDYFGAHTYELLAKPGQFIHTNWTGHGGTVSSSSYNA

[13] = EMT-state selective cytotoxicity in co-culture – imaging, PC-3E GFP, TEM4-18 mCherry, primary screen (AID 1345086;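 active = compounds killing one labelled cell type while sparing the other, by normalised counts and ratio limits, not self-fluorescent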;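 as to all read-outs here: cells exposed to compound for 72 h before imaging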;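 as to red/green cell ratio (normalised): normalised mesenchymal count divided by normalised epithelial count so high means epithelial killing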); conditions: PC-3E GFP / TEM4-18 mCherry co-culture, imaging cell counts, at 1 µM; for red/green cell ratio (normalised): actives lie on both sides, counts scaled to control wells, 1 = unselective
[14] = MELAS cybrid and Rieske KO viability enhancers – cell-based, MELAS cybrids, Rieske KO mouse fibroblasts, CellTiter-Glo, primary screen (AID 1508586;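 active = mean z-score across replicates of 1.96 or higher in either the MELAS or the Rieske mutant cell line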;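 also: z relative to plate mean and SD of compound and empty wells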); conditions: low glucose
[15] = target: NAD(+) hydrolase SARM1 (Homo sapiens) (UniProt Q6SZW1); assay: blocking NAD cleavage by SARM1 SAM-TIR – cell lysate, NAD-Glo luminescence (AID 1508614;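 active = compound whose remaining NAD level is above about 45 nM, limit read from the data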;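 also: higher remaining NAD means stronger inhibition of SARM1 NADase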); conditions: SAM-TIR HEK293T lysate NADase, at 1 µM, stronger effect = higher value
Chain of NAD(+) hydrolase SARM1 (Homo sapiens) (Q6SZW1 whole entry, looked up, the tested form may be a part): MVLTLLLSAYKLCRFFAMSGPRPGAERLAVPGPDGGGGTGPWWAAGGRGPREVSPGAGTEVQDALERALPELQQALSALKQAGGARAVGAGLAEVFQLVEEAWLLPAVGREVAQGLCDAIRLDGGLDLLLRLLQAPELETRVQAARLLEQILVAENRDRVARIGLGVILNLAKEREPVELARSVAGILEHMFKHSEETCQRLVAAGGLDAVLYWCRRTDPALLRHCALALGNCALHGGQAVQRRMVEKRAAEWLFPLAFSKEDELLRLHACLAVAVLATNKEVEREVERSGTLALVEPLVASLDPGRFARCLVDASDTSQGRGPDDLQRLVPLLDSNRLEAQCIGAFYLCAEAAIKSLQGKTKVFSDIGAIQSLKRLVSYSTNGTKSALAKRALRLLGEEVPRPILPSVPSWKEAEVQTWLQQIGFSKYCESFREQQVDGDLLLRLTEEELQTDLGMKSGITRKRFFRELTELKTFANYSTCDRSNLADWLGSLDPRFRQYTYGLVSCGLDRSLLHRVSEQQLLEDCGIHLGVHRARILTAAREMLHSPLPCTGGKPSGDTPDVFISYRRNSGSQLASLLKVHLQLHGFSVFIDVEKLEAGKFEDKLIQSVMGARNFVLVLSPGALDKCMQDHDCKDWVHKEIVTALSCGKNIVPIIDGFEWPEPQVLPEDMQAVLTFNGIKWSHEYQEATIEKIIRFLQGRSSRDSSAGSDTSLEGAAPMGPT

[16] = target: Mitogen-activated protein kinase 7 (Homo sapiens) (UniProt Q13164); assay: Gal4-ERK5 driven luciferase induction – cell-based, HTS, primary screen (AID 1508626;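 active = luciferase signal above three times the same-plate solvent-only control wells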;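 also: luciferase driven by Gal4-ERK5 fusion binding five Gal4 sites before minimal TATA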); conditions: HeLa Gal4-ERK5 transactivation, 18 h, at 5 µM, stronger effect = higher value
Chain of Mitogen-activated protein kinase 7 (Homo sapiens) (Q13164 whole entry, looked up, the tested form may be a part): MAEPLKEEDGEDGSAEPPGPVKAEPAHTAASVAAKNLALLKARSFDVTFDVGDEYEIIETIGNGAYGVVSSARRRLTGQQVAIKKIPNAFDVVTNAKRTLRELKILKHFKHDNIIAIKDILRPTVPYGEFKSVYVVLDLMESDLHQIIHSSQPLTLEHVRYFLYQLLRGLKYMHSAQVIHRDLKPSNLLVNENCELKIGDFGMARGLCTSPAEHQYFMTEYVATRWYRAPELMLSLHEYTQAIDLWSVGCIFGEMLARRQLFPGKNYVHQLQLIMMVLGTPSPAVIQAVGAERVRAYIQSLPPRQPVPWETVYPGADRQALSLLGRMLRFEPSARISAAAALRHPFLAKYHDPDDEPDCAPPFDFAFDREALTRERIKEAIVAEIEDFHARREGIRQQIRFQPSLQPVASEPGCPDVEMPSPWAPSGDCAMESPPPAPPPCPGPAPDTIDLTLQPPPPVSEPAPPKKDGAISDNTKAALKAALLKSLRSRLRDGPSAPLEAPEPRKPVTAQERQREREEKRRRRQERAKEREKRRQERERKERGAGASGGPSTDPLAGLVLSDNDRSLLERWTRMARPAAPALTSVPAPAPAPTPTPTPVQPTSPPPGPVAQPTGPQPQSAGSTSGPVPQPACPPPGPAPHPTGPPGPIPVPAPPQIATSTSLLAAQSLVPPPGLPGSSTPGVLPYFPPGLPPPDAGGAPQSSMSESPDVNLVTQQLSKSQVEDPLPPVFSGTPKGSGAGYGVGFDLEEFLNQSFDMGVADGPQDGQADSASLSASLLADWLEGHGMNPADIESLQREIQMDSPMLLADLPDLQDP

F380Y = assay: BK channel mutant inhibitors and activators – cell-based, U2OS BacMam, thallium flux, beta subunits, selectivity assay, profiling panel (AID 1259406); conditions: U2OS BacMam BK variants, at 30 µM;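 also: initial slope of Thallos dye fluorescence rise after thallium is added; log ratio against the mean of 0.3% DMSO vehicle wells on the same plate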
F380Y/beta2Delta = assay: as above; conditions: U2OS BacMam BK variants, at 30 µM
[17] = target: Calcium-activated potassium channel subunit alpha-1 (Homo sapiens) + Leucine-rich repeat-containing protein 26 (Homo sapiens) (UniProt Q12791+Q2I0M4); assay: as above; conditions: U2OS BacMam BK variants, F380Y/Slo1WT/gamma1, at 30 µM
Chain of Calcium-activated potassium channel subunit alpha-1 (Homo sapiens) + Leucine-rich repeat-containing protein 26 (Homo sapiens) (Q2I0M4 whole entry, looked up, one chain of several): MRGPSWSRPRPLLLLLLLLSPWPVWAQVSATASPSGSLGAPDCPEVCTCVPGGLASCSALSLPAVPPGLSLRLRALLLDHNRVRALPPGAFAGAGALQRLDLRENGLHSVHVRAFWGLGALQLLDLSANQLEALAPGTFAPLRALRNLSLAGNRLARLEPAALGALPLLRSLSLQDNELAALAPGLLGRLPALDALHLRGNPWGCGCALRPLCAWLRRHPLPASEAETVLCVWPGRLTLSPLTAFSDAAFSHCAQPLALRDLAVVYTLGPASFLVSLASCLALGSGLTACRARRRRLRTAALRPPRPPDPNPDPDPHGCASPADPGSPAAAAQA

[18] = viability loss with induced miR-34 in A549 – imaging, A549 dox-inducible miR-34, nuclei and caspase counts, primary screen (AID 1347080;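 active = compounds whose cell count with miR-34 switched on is under 0.7 times the count with it off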); conditions: A549 miR-34 inducible, Hoechst nuclei count, 48 h
[19] = measured here: epithelial PC-3E GFP cell survival
[20] = measured here: mesenchymal TEM4-18 mCherry cell survival
[21] = MELAS cybrid survival, CellTiter-Glo 48 h, stronger effect = higher value
[22] = Rieske KO mouse fibroblast survival, CellTiter-Glo 72 h
[23] = stronger effect = lower value, cell number ratio, induced over uninduced
[24] = measured here: relative caspase fold change +Dox/-Dox
[25] = measured here: total cells with miR-34 induction, stronger effect = lower value
[26] = measured here: total cells without miR-34 induction

COc1ccc2c(c1)c(CC(=O)O)c(C)n2C(=O)c1ccc(Cl)cc1
1%: nuclear beta-catenin stimulation ([4]; stimulation, at 2 µM)
0.93: normalised cell number [13, 20]
0.91: normalised cell number [13, 19]
inactive: inhibition [1] -3.56% | inhibition [2] -2.41% | fluorescence ratio [3] 1.01 | nuclear beta-catenin stimulation ([4]; at 10 µM) 0.6% | insulin secretion stimulation [5] -1% | viability decrease [6] -52.1% | tube area decrease [7] -10.5% | GLP1 secretion stimulation [8] 1.6% | inhibition of viability [9] 0.43% | viability decrease (inhibition) [10] 10.6% | viability decrease (inhibition) [11] 3.4% | inhibition [12] -5.45% | red/green cell ratio (normalised) [13] 1.02 | z-score [14, 21] -0.268 and 0.659 and 0.23 | remaining NAD [15] 10 nM | luciferase signal [16] 36 AU | log fold change Tl+ flux (F380Y) 0.0847 | log fold change Tl+ flux [17] 0.0683
active: log fold change Tl+ flux (F380Y/beta2Delta) 0.11
-0.036 and -0.235 and -0.118: z-score [14, 22]

CC(=O)OCC(=O)[C@@]1(O)CC[C@H]2[C@@H]3CCC4=CC(=O)C=C[C@]4(C)[C@H]3[C@@H](O)C[C@@]21C
inactive: inhibition [1] -5% | inhibition [2] -0.48% | fluorescence ratio [3] 0.91 | nuclear beta-catenin stimulation ([4]; at 10 µM) 1.2% | insulin secretion stimulation [5] 1% | viability decrease [6] 6.6% | tube area decrease [7] 5.5% | GLP1 secretion stimulation [8] 1.2% | inhibition of viability [9] -4.6% | viability decrease (inhibition) [10] -9.3% | viability decrease (inhibition) [11] -10.8% | inhibition [12] 20% | fold change [18, 23] 0.981 | remaining NAD [15] 10 nM | luciferase signal [16] 60 AU | log fold change Tl+ flux (F380Y) 0.0438 | log fold change Tl+ flux (F380Y/beta2Delta) -0.0297 | log fold change Tl+ flux [17] 0.072
8180: cell count [18, 26]
0.792: fold change [18, 24]
8020: cell count [18, 25]
0%: nuclear beta-catenin stimulation ([4]; stimulation, at 2 µM)

C=CCCCCCCCCC(=O)O
11700: cell count [18, 25]
69.8% (active) and 6.3% (inactive): viability decrease (inhibition) [10]
4.79: fold change [18, 24]
inactive: nuclear beta-catenin stimulation ([4]; at 10 µM) -0.1% and -2.1% | insulin secretion stimulation [5] -1.7% and 0.4% | viability decrease [6] -6.75% and -111% | tube area decrease [7] 3.3% and 1.9% | GLP1 secretion stimulation [8] 1.3% and -1.9% | inhibition of viability [9] 0.2% and 0.1% | viability decrease (inhibition) [11] 14.5% and 8% | red/green cell ratio (normalised) [13] 0.93 | fold change [18, 23] 0.879 | remaining NAD [15] 10 nM | luciferase signal [16] 20 AU
13300: cell count [18, 26]
0.95: normalised cell number [13, 20]
0.8% and -1.5%: nuclear beta-catenin stimulation ([4]; stimulation, at 2 µM)
1.02: normalised cell number [13, 19]

C[C@@H]1C[C@H]2[C@@H]3CCC4=CC(=O)C=C[C@]4(C)[C@@]3(F)[C@@H](O)C[C@]2(C)[C@@]1(O)C(=O)CO
0.569: z-score [14, 22]
-1.3%: nuclear beta-catenin stimulation ([4]; stimulation, at 2 µM)
8520 and 3940 and 8020: cell count [18, 26]
inactive: inhibition [1] -3.18% | inhibition [2] 0.29% | fluorescence ratio [3] 1 | nuclear beta-catenin stimulation ([4]; at 10 µM) -0.3% | insulin secretion stimulation [5] 8.4% | viability decrease [6] -0.1% | tube area decrease [7] -12.9% | GLP1 secretion stimulation [8] 4.4% | inhibition of viability [9] -7% | viability decrease (inhibition) [10] -0.8% | viability decrease (inhibition) [11] 5.8% | inhibition [12] 0.502% | fold change [18, 23] 0.906 and 0.84 and 0.875 | z-score [14, 21] 0.843 | remaining NAD [15] 10 nM | luciferase signal [16] 100 AU | log fold change Tl+ flux (F380Y) 0.096 | log fold change Tl+ flux (F380Y/beta2Delta) -0.01 | log fold change Tl+ flux [17] 0.0359
1.6 and 0.779 and 1.31: fold change [18, 24]
7720 and 3310 and 7020: cell count [18, 25]

O=C1N=C(O)CN1/N=C/c1ccc(-c2ccc([N+](=O)[O-])cc2)o1
4.2%: nuclear beta-catenin stimulation ([4]; stimulation, at 2 µM)
active: inhibition of viability [9] 20.3%
0.247: z-score [14, 22]
1.02: normalised cell number [13, 19]
inactive: nuclear beta-catenin stimulation ([4]; at 10 µM) 4.1% | insulin secretion stimulation [5] 2.6% | viability decrease [6] 9.2% | tube area decrease [7] -8.8% | GLP1 secretion stimulation [8] 1.9% | viability decrease (inhibition) [10] -30.5% | viability decrease (inhibition) [11] 5% | inhibition [12] 13.4% | red/green cell ratio (normalised) [13] 1.07 | z-score [14, 21] 0.073 | remaining NAD [15] 10 nM | luciferase signal [16] 156 AU
1.1: normalised cell number [13, 20]

C#C[C@]1(O)CC[C@H]2[C@@H]3CCC4=Cc5oncc5C[C@]4(C)[C@H]3CC[C@@]21C
-0.343 and -0.0493: z-score [14, 22]
active: viability decrease [6] 76.5% | inhibition of viability [9] 82.4% | viability decrease (inhibition) [10] 84.4% | viability decrease (inhibition) [11] 75.7%
inactive: inhibition [1] -3.18% | inhibition [2] 4.1% | fluorescence ratio [3] 1.01 | nuclear beta-catenin stimulation ([4]; at 10 µM) -0.9% | insulin secretion stimulation [5] 1.9% | tube area decrease [7] 15% | GLP1 secretion stimulation [8] 1.4% | inhibition [12] 14% | fold change [18, 23] 0.976 and 0.855 and 0.842 | z-score [14, 21] -0.753 and -0.503 | remaining NAD [15] 10 nM | luciferase signal [16] 32 AU | log fold change Tl+ flux (F380Y) -0.00831 | log fold change Tl+ flux (F380Y/beta2Delta) -0.066 | log fold change Tl+ flux [17] 0.00932
3.35 and 1.24 and 1.49: fold change [18, 24]
7330 and 8240 and 7200: cell count [18, 26]
7160 and 7050 and 6060: cell count [18, 25]
0%: nuclear beta-catenin stimulation ([4]; stimulation, at 2 µM)
